Only some compounds are listed: those with a hit (about 6.5% of all), similar ones and a draw of the others.
FMDV antiviral: foot and mouth disease virus antiviral activity | FMDV antiviral cell-based qHTS | Potency, µM (series often up to 57.9 µM), without a hit: top-dose activity change, negative = inhibition, actives largely listed as inhibitors | hit rate 1.2% among 410,000; calls by dose curve; tested in HEK293T cells; further: read-out not given here; potency means the concentration at half of the fitted maximal effect; nearly all actives have a fitted effect of over 45% in size
VACV Venus inh: vaccinia inhibition (Venus reporter) | Vaccinia virus Venus reporter expression, fluorescence | Potency, µM (series often up to 36.5 µM), for the others: at the top dose activity change, negative = inhibition, usual class: inhibitors | hit rate 0.46% among 330,000; calls by dose curve; tested in A549 cells; further: potency means the concentration at half of the fitted maximal effect; nearly all actives have a fitted effect of over 30% in size
HCMV antiviral: human cytomegalovirus inhibition; activity change, negative = inhibition, % at 57.5 µM; HFF cells, HCMV-luciferase reporter, 72 h; active compounds read low; hit rate 4.5% among 410,000; in the data active means activity change below about -60%; inconclusive means no clear call, values can overlap the other calls; inactive means above about -39%
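Compounds were evaluated in HFFs infected with an HCMV luciferase reporter virus (MOI 1 PFU/cell). Luciferase in lysates collected 72 h post infection served as the replication measure.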
Vaccinia mCherry: vaccinia inhibition (mCherry reporter). Vaccinia virus mCherry reporter infection, fluorescence. Potency, µM (doses to about 36.5 µM), inactives show at the top dose activity change, negative = inhibition, usual class: inhibitors. hit rate 0.63% among 310,000; calls by dose curve; tested in A549 cells; further: potency means the concentration at half of the fitted maximal effect; nearly all actives have a fitted effect of over 35% in size
MARV entry inh: blocks Marburg virus binding to or entry into cells. Potency, µM (titrated, usually from 37.8 µM), for inactives: at the top dose activity change, negative = inhibition, hits mostly inhibitors. hit rate 1.8% among 300,000. AID 540276. Marburg virus pseudotyped entry inhibition, cell reporter; calls by dose curve; tested in HEK293 cells; further: potency means the concentration at half of the fitted maximal effect
LASV entry inh: blocks Lassa virus binding to or entry into cells. Lassa virus pseudotype entry inhibition, cell reporter. AID 540256. hit rate 1.2% among 300,000. Potency, µM (titrated, usually from 37.9 µM), for inactives: top-dose activity change, negative = inhibition, usual class: inhibitors; calls by dose curve; tested in HEK293 cells; further: potency means the concentration at half of the fitted maximal effect; nearly all actives have a fitted effect of over 50% in size
The depositor's hits bear a star; i = inactive; ? = inconclusive; / = not tested or not shown; + = active, no number; [ ] = another dose, or the depositor's remark. On the % scale 0 is the no-effect control and ±100 the full control effect.

SMILES	FMDV antiviral	VACV Venus inh	HCMV antiviral	Vaccinia mCherry	MARV entry inh	LASV entry inh
CCCCCCCCCCC[N+](C)(C)CC/C=C1/c2ccccc2Sc2ccc(Cl)cc21	?	11.2µM*	/	?	/	/
CCN(CC)CC(O)c1cccn1-c1ccc(CNC(=O)NC(C)C)cc1 (configuration not stated)	-2.9%	/	-65.9*	/	-5.4%	-7.4%
Cc1cc(NC(c2nnc(-c3ccccc3)o2)c2ccccc2F)ccc1Br (configuration not stated)	-13.2%	-0.5%	-22.2	-7.6%	?	?
CC(NC(=O)C1CCOCC1)c1nnc2n1CCN(Cc1ccc3cccnc3c1)CC2 (configuration not stated)	-2.2%	-6.1%	/	-7.6%	/	/
CCCC1(c2ccccc2)NC(=O)N(CC(=O)Nc2sc(-c3ccccc3)cc2C(=O)OCC)C1=O (configuration not stated)	13.9%	-1.4%	-61.8*	i	?	?
Cn1c(=O)c([N+](=O)[O-])c(Cl)c2ccccc21	14.1µM*	-4.2%	-70.8*	-13.7%	?	?
CC1(C)C(=O)C=C[C@@]2(C)C1=C(O)C(=O)[C@@]1(C)C2CC[C@@]2(C)C(c3ccoc3)C[C@H]3O[C@@]321 (some centres not stated)	10µM*	?	/	?	/	/
Cc1cccc(NS(=O)(=O)c2ccc3[nH]c4c(c3c2)CCCCCC4)c1	27.0%	-15.5%[7.34 µM]	-103.3*	-19.2%[7.34 µM]	/	-19.7%[46.1 µM]
COc1ccc(C(C(=O)NC(C)(C)C)N(CCO)C(=O)CCC(=O)Nc2cc(C)on2)cc1 (configuration not stated)	14.2%	-1.4%	-0.1	-5.5%	7.8%[46.1 µM]	?
Cc1c(C(=O)Nc2ccccc2)c2ccc(C(F)(F)F)cc2n1O	?	-3.9%[7.34 µM]	-94.6*	-6.8%[7.34 µM]	?	-9.8%
O=C(Nc1ccc2c(c1)OCCO2)c1ccccc1	-39.0%	-11.2%	/	-10.8%	?	?
C#CCNc1c2c(nc3ncnn13)CC(C)CC2 (configuration not stated)	-6.1%	-16.4%	-101.3*	-6.4%	/	/
CN(C)c1nc2c(N)ncnc2n1C1OC(CO)C(O)C1O (configuration not stated)	-6.2%	-8.6%	-19.5	-14.8%	16.9%	0.2%
CCOc1ccc(C(=O)O/N=C(\N)c2ccccn2)cc1	10µM*	/	-90.8*	/	/	/
CCC1CN(CCC(=O)N2CCN(c3ncccn3)CC2)Cc2cc(OC)ccc2O1 (configuration not stated)	-19.1%	0.0%	/	-14.7%	/	/
Cc1[nH]nc(-c2ccc(O)cc2O)c1-c1ccc(Cl)cc1	?	/	-71.5*	/	-13.4%	-14.4%
COC(=O)c1[nH]c2c(c1C)C(=O)CC(c1ccc(OC)cc1)C2 (configuration not stated)	-5.9%	4.3%	-19.4	0.8%	-3.6%[46.1 µM]	-18.3%[46.1 µM]
CC1CC(C)CN(CCOCCSc2ccc(Cl)cc2)C1 (configuration not stated)	20.3%	-27.2%	0.8	i	7.08µM*	?
COc1ccc(S(=O)CC(=O)Nc2ccc(Cl)cc2Cl)cc1 (configuration not stated)	-9.8%	0.2%	-66.5*	-11.9%	?	2.1%
COC(=O)c1ccccc1NC(=O)Cn1cc(S(=O)(=O)Cc2ccccc2F)c2ccccc21	-4.6%	-8.1%	0.0	-12.0%	/	27.0%[46.1 µM]
O=C(Nc1ccc(OC(F)(F)F)cc1)C(Cc1ccccc1)NS(=O)(=O)c1cccc2nsnc12 (configuration not stated)	-1.9%	-20.6%	-14.4	-23.8%	-29.6%[46.1 µM]	-10.8%[46.1 µM]
OCCNc1c2c(nc3ccccc13)CCCC2	-22.1%	5.4%	13.1	-11.8%	-20.3%[46.1 µM]	1.7%
CCOc1ccc(N(CC)S(=O)(=O)N2CCCC(C(=O)NCCc3ccccc3OC)C2)cc1 (configuration not stated)	?	-10.0%	-28.3	-6.0%	/	?
COc1ccc2nc3cc(Cl)ccc3c(Nc3cc(CN4CCCC4)c(O)c(CN4CCCC4)c3)c2n1	/	/	-100.5*	/	/	/
Clc1ccc2nc(-c3ccc(Cl)nc3)[nH]c2c1	25.8%	-18.4%	139.0	i	7.94µM*	?
SMILES	FMDV antiviral	VACV Venus inh	HCMV antiviral	Vaccinia mCherry	MARV entry inh	LASV entry inh
COc1cc(=O)n2c(c1C(=O)N(C)Cc1nccs1)CCN(Cc1cc3ccccc3s1)CC2	-10.7%	0.0%	/	-4.1%	/	/
CCOc1ccc([C@H]2C[C@H](c3ccccc3)Nc3nc(N)nn32)cc1	/	/	/	/	0.7%	/
Cn1c2c(c(=O)n(C)c1=O)C(C(F)(F)F)(C(F)(F)F)N=C(CCC1CCCCC1)N2	14.1µM*	?	-103.0*	?	11.2µM*	2.59µM*
Nc1nonc1C(=O)N/N=C/c1ccc(-c2ccc(Cl)c(C(=O)O)c2)o1	4.5%	3.0%	-72.7*	2.1%	?	19.4%
COc1ccc(S(=O)(=O)N(C)c2ccc(C(=O)N3CCC(C(N)=O)CC3)cc2)cc1	-5.9%	-0.9%	-14.5	-9.5%	0.5%	0.2%
O=C(c1cc(COc2ccc3ncccc3c2)on1)N1CCC[C@H]1CO	-11.0%	-17.0%	?	-11.0%	-21.1%	?
O=S(=O)(c1ccccc1)N1N=C(c2ccc(Br)cc2)CC1c1ccco1 (configuration not stated)	-10.0%	0.0%[7.34 µM]	-60.3*	i[7.34 µM]	/	/
CSc1nc(C)cc(Nc2c(C)cc(C)cc2C)n1	?	-8.6%	-27.3	-6.0%	0.2%[46.1 µM]	0.4%[46.1 µM]
O=C(OCc1ccccc1)N1CCOCCOCCN(C(=O)OCc2ccccc2)CCOCCOCC1	22.4µM*	-15.2%	-13.5	-17.6%	?	?
COc1cccc(OC)c1C(=O)OCC(=O)N1CCC(Cc2ccccc2)CC1	-5.9%	-7.6%	-99.5*	i	4.6%[46.1 µM]	-5.6%[46.1 µM]
COCC(=O)n1nc(NCc2ccc(OC)cc2)nc1NCc1ccc(OC)cc1	-12.6%	-13.2%	9.9	-20.1%	?	5.9%
O=C(c1cc(COc2ccc(F)cc2Cl)on1)N1CCC(OCc2cccnc2)CC1	-14.1%	-4.1%	-67.9*	-8.4%	-2.9%[46.1 µM]	-4.2%
Nc1c(Cl)ncnc1NCCc1ccc(O)cc1	-25.3%	-14.8%	-69.8*	?	/	/
COc1cccc(NC(=O)CSc2nc3c([nH]c4ccccc43)c(=O)n2-c2cccc(Cl)c2)c1	-21.0%	-6.3%[7.34 µM]	-73.6*	-3.0%[7.34 µM]	/	?
C/C=C(\C)C(=O)NCCN1Cc2ccccc2OC(c2ccccc2OC)C1 (configuration not stated)	16.5%	-6.9%	/	-21.1%	/	/
C#CC(=O)N(c1cc(OC)ccc1OC)C(C(=O)NC1CCCC1)c1cccs1 (configuration not stated)	?	10µM*	/	11.2µM*	2µM*	3.55µM*
COCCNC(=O)c1cc2oc3ccccc3c2n1C	0.0%	/	42.5	/	22.0%	-5.2%
COc1ccc(/C=N/Nc2nccnc2Cl)c(OC)c1	19.4%	-1.3%	-10.2	-5.4%	21.2%[46.1 µM]	?
N#Cc1cc2c(nc1S(=O)(=O)Cc1ccccc1)CCCC2	12.4%	-13.0%	-63.1*	-8.2%	13.5%	1.2%
CCOC(=O)Nc1ccc(S(=O)(=O)N2CCOCC2)cc1	-19.4%	/	-4.9	/	10.4%	-0.8%
CCOC(=O)c1c(C)nc2sc3c(=O)n(-c4ccc(OC)cc4)cnc3c2c1-c1ccc(OC)cc1	-1.1%	-3.4%	-6.0	-14.9%	2.4%	-9.4%
COc1ccc(N2CCN(C(=O)CSc3n[nH]c(-c4ccccc4Cl)n3)CC2)cc1	-14.4%	-12.3%	-8.6	-10.7%	/	23.2%[46.1 µM]
COCCn1c(C)cc(C(=O)Cn2nc(C(=O)O)c3ccccc3c2=O)c1C	-14.7%	/	-33.4	/	?	1.6%
Cc1csc(SCC(=O)NCC2Cc3cc(-c4cncnc4)ccc3O2)n1 (configuration not stated)	17.1%	-16.7%	/	-2.1%	/	/

Source: PubChem (National Center for Advancing Translational Sciences (NCATS))
